Inconclusive results are not listed. The source made the active and inactive calls. Calls come from the whole dose curve.
test: p53 small molecule agonists, cell-based qHTS assay with rat liver microsomes (AID 1963578); settings: HCT-116 p53RE-bla, beta-lactamase ratio, 16 h; series mostly up to 66 µM; activation: at the top concentration
Excerpt: U.S. Tox21 Program National Center for Advancing Translational Sciences [NCATS] Division of Preclinical Innovation [DPI] U.S. Environmental Protection Agency [EPA] National Institutes of Environmental Health Sciences [NIEHS] National Toxicology Program [NTP] U.S. Food and Drug Administration [FDA] Tox21 Assay Overview: p53, a tumor suppressor protein, is activated following cellular insult, including DNA damage and other cellular stresses. The activation of p53 regulates cell fate by inducing DNA repair, cell cycle arrest, apoptosis, or cellular senescence. The activation of p53, therefore, is a good indicator of DNA damage and other cellular stresses. […] The activation of the reporter gene under culture conditions can be detected by fluorescence intensity. This cell line was used to screen the Tox21 10K compound library in the condition of presence of rat liver microsomes and to identify agonists that activate the p53 signaling pathway after in vitro metabolic activation (Ooka et al., Archive of Toxicology 96:1975-1987, 2022).
Tox21 Assay Protocol Summary: The p53RE-bla cells were dispensed at 4,000cells/3ul/well in 1536-well black-clear bottom plates. After the assay plates were incubated at 37 C, 5% CO2 incubator for 5 hours, 23 nL of compounds dissolved in DMSO, positive controls or DMSO only was transferred to the assay plate. Following compound addition, 3 uL of rat liver microsomes (Molecular Toxicology, Boone, NC) at final concentration of 0.5 mg/mL and 1uL of Beta-Nicotinamide adenine dinucleotide 2-phosphate (NADPH) at final concentration of 0.5 mg/mL were transferred to the assay plate. The plates were incubated at 37 C for 16 hours. 1 uL of LiveBLAzer detection mixture was added to each well and the plates were incubated at room temperature in the dark for 2 h.
% is set by controls: 0 for no effect and ±100 for the full control effect.

Structure (SMILES) | activation | Potency
O=C(O)[C@@H](O)[C@H](O)[C@H](O)[C@@H](O)C(=O)O | -3.1% [at 30.3 µM] (inactive) | 
Cc1c(C(=O)c2c[nH]n(C)c2=O)ccc(S(C)(=O)=O)c1C1=NOCC1 | -0.519% [at 30.3 µM] (inactive) | 
Cc1cc(N)no1 | 1.03% (inactive) | 
CCCCSCCCC | -2.9% (inactive) | 
Cc1ccc(NC(=O)N(C)C)cc1NC(=O)N(C)C | -0.265% (inactive) | 
CCc1ccc(C)nc1 | -1.43% (inactive) | 
CC(C)(c1ccc(O)cc1)c1ccc(O)cc1 | 4.39% (inactive) | 
CCCCCCCCSCC | -2.96% (inactive) | 
OCc1ccccc1O | 0.306% [at 30.3 µM] (inactive) | 
O=C(O)/C=C/c1ccccc1 | -2.12% (inactive) | 
O=C(O)c1ccccc1OP(=O)(O)O | -0.53% [at 30.3 µM] (inactive) | 
Nc1cccc2c1CN(C1CCC(=O)NC1=O)C2=O (stereo not given) | -0.241% [at 30.3 µM] (inactive) | 
CCCC(C)C(O)CC (stereo not given) | -0.317% (inactive) | 
COc1ccc(C)cc1 | 0.535% (inactive) | 
O=C(O)c1cc(=O)c2c(OCC(O)COc3cccc4oc(C(=O)O)cc(=O)c34)cccc2o1 |  | inactive
OCCN1CCN(CCCN2c3ccccc3C=Cc3ccccc32)CC1 | 0.989% [at 30.3 µM] (inactive) | 
NC(=O)Nc1ccc(Cl)cc1 | 1.17% (inactive) | 
O=c1n(CCCN2CCN(c3cccc(Cl)c3)CC2)nc2ccccn12 |  | inactive
CC1=C(C=O)C(C)(C)CC=C1 | -2.52% (inactive) | 
CCCCNc1ccccc1 | 0.21% (inactive) | 

Structure (SMILES) | activation | Potency
Cc1cc(C)c(C(=O)O)c(C)c1 | 0.93% (inactive) | 
NC(=S)Nc1cccc2ccccc12 | 0.459% [at 5.99 µM] (inactive) | 
CCCc1ccc(N)cc1 | 1.52% (inactive) | 
CCO/C([O-])=N/c1c[n+](N2CCOCC2)no1 | -1.48% [at 30.3 µM] (inactive) | 
C(/C=C/C=C/Nc1ccccc1)=Nc1ccccc1 | -1.51% (inactive) | 
OCC(CO)N[C@H]1C[C@](O)(CO)[C@@H](O)[C@H](O)[C@H]1O | -0.802% [at 30.3 µM] (inactive) | 
NC(=O)c1ccccc1N | -2.08% (inactive) | 
CC/C=C\CC1=C(C)CCC1=O | -3.53% (inactive) | 
CCOC(OCC)OCC | -2.32% (inactive) | 
CC[C@H]1CN2CCc3cc(OC)c(OC)cc3[C@@H]2C[C@@H]1C[C@H]1NCCc2cc(OC)c(OC)cc21 |  | inactive
CCCN[C@H]1CCc2nc(N)sc2C1 |  | inactive
COC(=O)c1ccc(C)cc1C1=NC(C)(C(C)C)C(=O)N1 (stereo not given) | -0.985% (inactive) | 
O=[N+]([O-])c1ccc(Oc2ccc([N+](=O)[O-])cc2)cc1 | 0.0186% (inactive) | 
C1CCCNCCC1 | 1.7% (inactive) | 
COCC(C)OC(C)=O (stereo not given) | -0.0769% (inactive) | 
O=C1CCCc2ccccc21 | -3.48% (inactive) | 
CCCCCCCC(=O)OCCCCCC | -3.61% (inactive) | 
CCC(=O)OC(C)(C)C1CC=C(C)CC1 (stereo not given) | 0.24% (inactive) | 
Cc1ncsc1CCO | 0.472% (inactive) | 
CCCCOCCOCCOCCCC | 0.775% (inactive) | 

From PubChem BioAssay (Tox21)
